The values below come from PubChem BioAssay (NCATS).

Inconclusive results are not listed. Values without a mark were called inactive. Calls of active or inactive are those of the source. The call rests on the fitted dose curve; in most records, active means well fitted curve in the direction sought with a large enough effect; inconclusive means small, poorly fitted or top-dose-only effect, or another doubt; inactive means no such curve, though single readings can be large; an effect the other way counts as inactive or inconclusive.

For one experiment, the system named is W2. The experiment can be described thus: qHTS profiling for inhibitors of Plasmodium falciparum proliferation (AID 504749). Further: nearly all actives have a fitted effect of over 60% in size. Further: potency means the concentration at half of the fitted maximal effect. Conditions: P. falciparum in erythrocytes, SYBR Green DNA, 72 h; series mostly up to 28.7 µM. The gist of the method:
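Infected RBCs, 0.3% parasitemia/2.5% Hct final; cpd 72 h, 37 C, 5% CO2; lysis buffer with saponin/triton/SYBR Green I, o/n RT dark; FI 485/535; norm. to artemisinin (0.29 uM) and DMSO.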

The next experiment relates to CRL-7250. The experiment can be described thus: Cytotoxic Profiling of Annotated Libraries Using Quantitative High-Throughput Screening (AID 1296008). Further: nearly all actives have a fitted effect of over 60% in size. On max response: on the % scale 0 is the no-effect control and ±100 the full control effect. The conditions noted are these: Five cell lines viability, CellTiter-Glo ATP luminescence, 48-72 h; max response: active compounds read low. In short, it runs like this: (§1)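 Cytotoxicity was measured as CellTiter-Glo ATP luminescence, read after 10 min at room temperature. Compound treatment of the cells lasted 48 or 72 hr at 37 degrees Celsius in a qHTS format.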
Background: Cellular ATP, detected with luciferase, serves as a proxy for viable cell number.

In experiment [1] the test system is HaCat. The experiment is described as above. The conditions noted are these: Five cell lines viability, CellTiter-Glo ATP luminescence, 48-72 h; max response: active compounds read low. In short, it runs like this: as §1
The next experiment concerns NIH3T3. The experiment is described as above. The conditions noted are these: Five cell lines viability, CellTiter-Glo ATP luminescence, 48-72 h; max response: active compounds read low. The gist of the method: as §1
Experiment [2] has as its system HACAT. The experiment can be described thus: qHTS assay to identify novel small-molecules to repurpose for Merkel cell carcinoma treatment (AID 1296009). Further: nearly all actives have a fitted effect of over 60% in size. Conditions: MCC and control cell lines, CellTiter-Glo viability, 72 h; at 44.8 µM (top of the series) unless noted. The gist of the method:
(§2)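 72 hr, 37 degree celsius; NPC 8-pt / MIPE 11-pt dose response; compound pinned in DMSO; CellTiter-Glo, 10 min RT, luminescence; normalized to no-cell and DMSO controls.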
(In general: Quantitative high-throughput screening tests each substance at several concentrations.)

A further experiment concerns MCC-13. The description is as above. Conditions: MCC and control cell lines, CellTiter-Glo viability, 72 h; series mostly up to 46 µM. In short, it runs like this:
as §2

Another experiment has as its system MCC-26. The experiment is described as above. The conditions noted are these: MCC and control cell lines, CellTiter-Glo viability, 72 h; series mostly up to 46 µM. The gist of the method:
as §2

The test system of another experiment is MKL-1. The description is as above. Conditions: MCC and control cell lines, CellTiter-Glo viability, 72 h; series mostly up to 46 µM. The gist of the method: as §2
A further experiment has as its system MKL-2. The experiment is described as above. Conditions: MCC and control cell lines, CellTiter-Glo viability, 72 h; series mostly up to 46 µM. The gist of the method:
as §2

The next experiment concerns UISO. Described as above. Conditions: MCC and control cell lines, CellTiter-Glo viability, 72 h; series mostly up to 46 µM. The gist of the method: as §2
The next experiment has as its system WaGa. Described as above. The conditions noted are these: MCC and control cell lines, CellTiter-Glo viability, 72 h; series mostly up to 46 µM. In short, it runs like this:
as §2

A further experiment deals with C33A. The experiment can be described thus: Primary qHTS to identify gynecologic anti-cancer compounds using libraries of approved drugs and bioactive compounds (AID 1345084). Further: on the % scale 0 is the no-effect control and ±100 the full control effect; nearly all actives have a fitted effect of over 55% in size. Conditions: Gynecologic cancer cell panel viability, ATPlite luminescence, 48 h; series mostly up to 57.5 µM. In short, it runs like this: (§3)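 Five-concentration response, 48 h; readout is ATP-driven luciferase luminescence.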

Another experiment concerns CASKI. The description is as above. Conditions: Gynecologic cancer cell panel viability, ATPlite luminescence, 48 h; series mostly up to 57.5 µM. In short, it runs like this:
as §3

In the next experiment the test system is Es-2. Described as above. Conditions: Gynecologic cancer cell panel viability, ATPlite luminescence, 48 h; series mostly up to 57.5 µM. In short, it runs like this: as §3
The test system of the next experiment is HeLa. Described as above. The conditions noted are these: Gynecologic cancer cell panel viability, ATPlite luminescence, 48 h; series mostly up to 57.5 µM. The gist of the method: as §3
The next experiment relates to KB-3-1. Kind of experiment: Cytotoxic Profiling of Annotated Libraries Using Quantitative High-Throughput Screening (AID 1296008). Further: nearly all actives have a fitted effect of over 60% in size. On max response: on the % scale 0 is the no-effect control and ±100 the full control effect. The conditions noted are these: Five cell lines viability, CellTiter-Glo ATP luminescence, 48-72 h; max response: active compounds read low. The gist of the method:
as §1

For another experiment, the system named is CAOV3. Kind of experiment: Primary qHTS to identify gynecologic anti-cancer compounds using libraries of approved drugs and bioactive compounds (AID 1345084). Further: on the % scale 0 is the no-effect control and ±100 the full control effect; nearly all actives have a fitted effect of over 55% in size. The conditions noted are these: Gynecologic cancer cell panel viability, ATPlite luminescence, 48 h; series mostly up to 57.5 µM. The gist of the method:
as §3

A further experiment deals with HEK293. Kind of experiment: Cytotoxic Profiling of Annotated Libraries Using Quantitative High-Throughput Screening (AID 1296008). Further: nearly all actives have a fitted effect of over 60% in size. On max response: on the % scale 0 is the no-effect control and ±100 the full control effect. The conditions noted are these: Five cell lines viability, CellTiter-Glo ATP luminescence, 48-72 h; max response: active compounds read low. In short, it runs like this:
as §1

Take `OCCOCCN1CCN(C2=Nc3ccccc3Sc3ccccc32)CC1`: the Potency with W2 was 4.26 µM (active). Moreover, the figures for the max response with CRL-7250 and with NIH3T3 were -6.31% and -7.78%, respectively. In addition, the molecule was classed as inactive in the experiment with HaCat [1] and with HACAT [2]. Also, the Potency result in the experiment with MCC-13, with MCC-26, in the experiment on MKL-1, in the experiment on MKL-2, in the experiment on UISO and in the experiment with WaGa was “inactive” throughout. The Potency result in the experiment with C33A, in the experiment with CASKI, in the experiment with Es-2 and in the experiment on HeLa was “inactive” each time.
As for `O=C1OC(CN2CCOCC2)CN1/N=C/c1ccc([N+](=O)[O-])o1` (configuration not stated), in the experiment with CRL-7250, the call was inactive. Moreover, the max response with HaCat [1] is 2.11%; in the experiment with KB-3-1, 2.54%; in the experiment with NIH3T3 it was -5.18%. In addition, the Potency result in the experiment with MCC-13, in the experiment on MCC-26, in the experiment on UISO, in the experiment on WaGa, with C33A and with CAOV3 was “inactive” each time. For the same molecule, the Potency entry with CASKI, in the experiment with Es-2 and in the experiment on HeLa was “inactive” throughout.
Consider `COc1ccc(S(=O)(=O)N2c3ccc(Cl)cc3[C@@](O)(c3ccccc3Cl)[C@H]2C(=O)N2CCC[C@@H]2C(N)=O)cc1OC`, for which the max response in the experiment on CRL-7250 is -16.1%; in the experiment on HaCat [1] it was -3.91%; in the experiment on NIH3T3, 1.04%. Besides, the Potency entry with MCC-13, in the experiment on MCC-26, in the experiment with MKL-1, in the experiment with MKL-2, in the experiment with UISO and in the experiment with WaGa was “inactive” throughout. Also, the Potency result in the experiment with C33A, in the experiment on CAOV3, in the experiment on CASKI, in the experiment on Es-2 and with HeLa was “inactive” each time.
Consider `CN(CCCN1c2ccccc2CCc2ccccc21)CC(=O)c1ccc(Cl)cc1`, for which, in the experiment with W2, the Potency is 3.38 µM (active). In addition, the max response in the experiment on CRL-7250 was -9.87%; in the experiment with HaCat [1], -17.1%; in the experiment with KB-3-1, 3.26%; in the experiment with NIH3T3, 3.31%. Further, the Potency entry with MCC-13, in the experiment on MCC-26, with MKL-1, with C33A, in the experiment on CAOV3 and in the experiment with CASKI was “inactive” each time. In addition, the Potency entry in the experiment with Es-2 and in the experiment with HeLa was “inactive” throughout.
With `FC(F)(F)C(F)(F)C(F)(F)C(F)(F)C(F)(F)C(F)(F)C(F)(F)C(F)(F)Br`, the Potency entry with W2, with MCC-13, in the experiment with MCC-26, with MKL-1, with MKL-2 and with UISO was “inactive” in each case. In addition, the Potency entry in the experiment with WaGa, in the experiment on C33A, in the experiment with CAOV3, with CASKI, in the experiment with Es-2 and in the experiment with HeLa was “inactive” each time. The max response was 0.523% in the experiment with HEK293, 13.3% with KB-3-1 and -4.33% in the experiment with NIH3T3. Besides, the outcome in the experiment on HaCat [1] and with HACAT [2] was inactive.
Regarding `CC(C)[C@@H]1CC[C@@H](C)CC1=O`, the max response in the experiment on HEK293 is -11.3%; in the experiment with KB-3-1, -7.81%; with NIH3T3 it was 4.81%. Further, the molecule was called inactive in the experiment on HaCat [1] and in the experiment with HACAT [2]. Moreover, the Potency result in the experiment with MCC-13, in the experiment on MCC-26, with MKL-1, in the experiment with MKL-2, with UISO and in the experiment on WaGa was “inactive” throughout. The Potency result in the experiment on C33A, in the experiment with CAOV3, in the experiment on CASKI, in the experiment with Es-2 and with HeLa was “inactive” in each case.
Take `CCN1CCCC(OC(=O)C(c2ccccc2)c2ccccc2)C1` (configuration not stated): in the experiment on CRL-7250, the result was inactive. The figures for the max response in the experiment on HaCat [1], in the experiment on KB-3-1 and with NIH3T3 were -8.51%, -9.59% and 2.04%, respectively. In addition, the Potency entry in the experiment on MCC-13, with MKL-1, with MKL-2, with UISO, in the experiment with WaGa and in the experiment on C33A was “inactive” in each case. The Potency entry in the experiment on CAOV3, with CASKI, with Es-2 and with HeLa was “inactive” each time.
